# Data reported in the supplement of paper PMC8728848.
# The entries come from a sample that favours the strongest signals as a whole.
# B1: SBD-G4S3-Fc (protein)
# chain: MASIPSSASVQLDSYNYDGSTFSGKIYVKNIAYSKKVTVVYADGSDNWNNNGNIIAASFSGPISGSNYEYWTFSASVKGIKEFYIKYEVSGKTYYDNNNSANYQVSTGGGGSGGGGSGGGGSEFVPRDCGCKPCICTVPEVSSVFIFPPKPKDVLTITLTPKVTCVVVDISKDDPEVQFSWFVDDVEVHTAQTQPREEQFNSTFRSVSELPIMHQDWLNGKEFKCRVNSAAFPAPIEKTISKTKGRPKAPQVYTIPPPKEQMAKDKVSLTCMITDFFPEDITVEWQWNGQPAENYKNTQPIMDTDGSYFVYSKLNVQKSNWEAGNTFTCSVLHEGLHNHHTEKSLSHSPGAA
# Key:
# Experiment in all cases: glycan array binding signal (z-score within array); higher = stronger binding
# Conditions in all cases: glycan notation: IUPAC condensed, linker removed
# [1] = target: Fuc(a1-2)Gal(b1-3)GalNAc(b1-3)Gal(a1-4)Gal(b1-4)Glc
# Summary of the method: (§1)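 Arrays were curated from the Consortium for Functional Glycomics database, 3228 in total, and kept only where the protein sequence was available. Binding is expressed as a within-array Z-score. This score was averaged across arrays of the same protein sequence at different concentrations or buffers and across linkers, and negative values can be read as non-binding.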
# [2] = target: Fuc(a1-2)Gal(b1-3)GlcNAc(b1-3)[Neu5Ac(a2-6)Gal(b1-4)GlcNAc(b1-6)]Gal(b1-4)Glc
# Summary of the method: as §1
# [3] = target: Fuc(a1-2)Gal(b1-3)GlcNAc6S
# Summary of the method: as §1
# [4] = target: Fuc(a1-2)Gal(b1-3)[Fuc(a1-4)]GlcNAc(b1-2)Man(a1-3)[Fuc(a1-2)Gal(b1-3)[Fuc(a1-4)]GlcNAc(b1-2)Man(a1-6)]Man(b1-4)GlcNAc(b1-4)[Fuc(a1-6)]GlcNAc(b1-4)[Fuc(a1-6)]GlcNAc
# Summary of the method: as §1
# Fuc(a1-2)Gal(b1-4)GlcNAc = target: Fuc(a1-2)Gal(b1-4)GlcNAc
# Summary of the method: as §1
# [5] = target: Fuc(a1-2)Gal(b1-4)GlcNAc(b1-3)Gal(b1-4)GlcNAc(b1-2)Man(a1-3)[Fuc(a1-2)Gal(b1-4)GlcNAc(b1-3)Gal(b1-4)GlcNAc(b1-2)Man(a1-6)]Man(b1-4)GlcNAc(b1-4)GlcNAc
# Summary of the method: as §1
# [6] = target: Fuc(a1-2)Gal(b1-4)GlcNAc(b1-3)Gal(b1-4)GlcNAc(b1-3)Gal(b1-4)GlcNAc
# Summary of the method: as §1
# [7] = target: Fuc(a1-2)Gal(b1-4)[Fuc(a1-3)]GlcNAc
# Summary of the method: as §1
# [8] = target: Fuc(a1-2)Gal(b1-4)[Fuc(a1-3)]GlcNAc(b1-3)GalNAc
# Summary of the method: as §1
# [9] = target: Fuc(a1-2)[Gal(a1-4)]Gal(b1-4)GlcNAc
# Summary of the method: as §1
# [10] = target: Fuc(a1-2)[GalNAc(a1-3)]Gal(b1-3)GalNAc(a1-3)[Fuc(a1-2)]Gal(b1-4)GlcNAc
# Summary of the method: as §1
# [11] = target: Fuc(a1-2)[GalNAc(a1-3)]Gal(b1-3)GalNAc(b1-3)Gal(a1-4)Gal(b1-4)Glc
# Summary of the method: as §1
# [12] = target: Fuc(a1-2)[GalNAc(a1-3)]Gal(b1-4)GlcNAc(b1-2)Man(a1-3)[Fuc(a1-2)[GalNAc(a1-3)]Gal(b1-4)GlcNAc(b1-2)Man(a1-6)]Man(b1-4)GlcNAc(b1-4)GlcNAc
# Summary of the method: as §1
# [13] = target: Fuc(a1-2)[GalNAc(a1-3)]Gal(b1-4)GlcNAc(b1-3)[Fuc(a1-2)[GalNAc(a1-3)]Gal(b1-4)GlcNAc(b1-6)]GalNAc
# Summary of the method: as §1
# [14] = target: Gal(a1-3)Gal(b1-3)GlcNAc(b1-2)Man(a1-3)[Gal(a1-3)Gal(b1-3)GlcNAc(b1-2)Man(a1-6)]Man(b1-4)GlcNAc(b1-4)GlcNAc
# Summary of the method: as §1
# [15] = target: Gal(a1-3)Gal(b1-4)GlcNAc(b1-2)Man
# Summary of the method: as §1
# [16] = target: Gal(a1-3)Gal(b1-4)GlcNAc(b1-3)GalNAc
# Summary of the method: as §1
# [17] = target: Gal(a1-3)[Gal(a1-4)]Gal(b1-4)GlcNAc
# Summary of the method: as §1
# [18] = target: Gal(b1-3)GalNAc(a1-3)[Fuc(a1-2)]Gal(b1-4)Glc
# Summary of the method: as §1
# [19] = target: Gal(b1-3)GalNAc(b1-3)Gal(a1-4)Gal(b1-4)Glc
# Summary of the method: as §1
# Gal(b1-3)GlcNAc(b1-2)Man = target: Gal(b1-3)GlcNAc(b1-2)Man
# Summary of the method: as §1
# [20] = target: Gal(b1-3)GlcNAc(b1-2)[Gal(b1-3)GlcNAc(b1-6)]Man(a1-6)[Gal(b1-3)GlcNAc(b1-2)Man(a1-3)]Man(b1-4)GlcNAc(b1-4)GlcNAc
# Summary of the method: as §1
# [21] = target: Gal(b1-3)GlcNAc(b1-6)Gal(b1-4)GlcNAc
# Summary of the method: as §1
# [22] = target: Gal(b1-3)[Neu5Ac(b2-6)]GalNAc
# Summary of the method: as §1
# [23] = target: Gal(b1-4)GlcNAc(b1-2)Man(a1-3)Man(b1-4)GlcNAc(b1-4)GlcNAc
# Summary of the method: as §1
# [24] = target: Gal(b1-4)GlcNAc(b1-2)Man(a1-3)[GlcNAc(b1-2)Man(a1-6)]Man(b1-4)GlcNAc(b1-4)GlcNAc
# Summary of the method: as §1
# [25] = target: Gal(b1-4)GlcNAc(b1-2)Man(a1-6)[Man(a1-3)]Man(b1-4)GlcNAc(b1-4)GlcNAc
# Summary of the method: as §1
# [26] = target: Gal(b1-4)GlcNAc(b1-2)[Gal(b1-4)GlcNAc(b1-6)]Man(a1-6)[GlcNAc(b1-4)][Gal(b1-4)GlcNAc(b1-2)Man(a1-3)]Man(b1-4)GlcNAc(b1-4)GlcNAc
# Summary of the method: as §1
# [27] = target: Gal(b1-4)GlcNAc(b1-3)Gal(b1-4)Glc
# Summary of the method: as §1
# [28] = target: Gal(b1-4)GlcNAc(b1-3)Gal(b1-4)GlcNAc
# Summary of the method: as §1
binder,measurement,setting,value
B1,glycan array binding signal (z-score),[1],-0.249
same,glycan array binding signal (z-score),[2],-0.478
same,glycan array binding signal (z-score),[3],-0.371
same,glycan array binding signal (z-score),[4],0.339
same,glycan array binding signal (z-score),Fuc(a1-2)Gal(b1-4)GlcNAc,-0.284
same,glycan array binding signal (z-score),[5],1.23
same,glycan array binding signal (z-score),[6],-0.034
same,glycan array binding signal (z-score),[7],0.134
same,glycan array binding signal (z-score),[8],0.32
same,glycan array binding signal (z-score),[9],-0.203
same,glycan array binding signal (z-score),[10],5.6
same,glycan array binding signal (z-score),[11],0.07
same,glycan array binding signal (z-score),[12],0.007
same,glycan array binding signal (z-score),[13],-0.2
same,glycan array binding signal (z-score),[14],1.16
same,glycan array binding signal (z-score),[15],-0.234
same,glycan array binding signal (z-score),[16],0.357
same,glycan array binding signal (z-score),[17],1.33
same,glycan array binding signal (z-score),[18],-0.267
same,glycan array binding signal (z-score),[19],0.103
same,glycan array binding signal (z-score),Gal(b1-3)GlcNAc(b1-2)Man,-0.388
same,glycan array binding signal (z-score),[20],-0.089
same,glycan array binding signal (z-score),[21],-0.401
same,glycan array binding signal (z-score),[22],-0.146
same,glycan array binding signal (z-score),[23],0.225
same,glycan array binding signal (z-score),[24],-0.37
same,glycan array binding signal (z-score),[25],0.054
same,glycan array binding signal (z-score),[26],0.227
same,glycan array binding signal (z-score),[27],-0.301
same,glycan array binding signal (z-score),[28],-0.054
